Source: PubChem BioAssay (National Center for Advancing Translational Sciences (NCATS))
Most compounds without a hit are left out; they make up all but 4.6% or so of the library.
D1 potentiator – potentiators of human D1 dopamine receptor | P21728 | HEK293 TREx D1 cells, calcium flux, dopamine EC20 potentiation | potentiation, % at 10 µM | 360,000 tested, 0.036% active; in the data active means potentiation above about 30%; further: 0% is about no effect
D1 antagonist – human D1 dopamine receptor antagonism; AID 504652; 360,000 tested, 3.2% active; HEK293 TREx D1 cells, calcium flux, dopamine EC80; hits give low values; P21728; activity change, negative = inhibition, % at 10 µM; in the data active means activity change below about -30%; further: on the % scale 0 is the no-effect control and ±100 the full control effect
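Kinetic fluorescence of a calcium dye serves as the read-out. D1-expressing Hek293 Trex cells, induced overnight at 30 C, are exposed to compound for 180 s before an EC80 dopamine addition, then read 180 s further.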
TRHR enhancer-1 – allosteric enhancers of human TRH receptor. 360,000 tested, 0.66% active. TRHR cells, fluo-8 calcium fluorescence, EC20 TRH enhancement. enhancement, % at 2 µM. AID 493056. P34981; in the data active means enhancement above about 30%; further: 0% is about no effect
Target sequence (P34981 whole entry, looked up): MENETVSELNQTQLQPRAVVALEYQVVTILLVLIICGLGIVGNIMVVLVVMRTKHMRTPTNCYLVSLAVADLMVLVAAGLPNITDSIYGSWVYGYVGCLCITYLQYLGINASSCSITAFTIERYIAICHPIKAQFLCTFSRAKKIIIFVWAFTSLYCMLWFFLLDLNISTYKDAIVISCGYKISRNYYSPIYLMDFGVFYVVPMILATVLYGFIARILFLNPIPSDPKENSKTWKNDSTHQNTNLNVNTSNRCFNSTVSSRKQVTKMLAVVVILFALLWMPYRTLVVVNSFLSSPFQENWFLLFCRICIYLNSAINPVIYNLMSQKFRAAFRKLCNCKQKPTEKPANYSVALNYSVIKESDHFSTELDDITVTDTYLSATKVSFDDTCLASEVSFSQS
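TRHR-expressing cells loaded with fluo-8 calcium dye were read kinetically (ex 480/em 530) during compound addition, then stimulated with an EC20 of TRH (10 nM final). Enhancement of the Gq-mediated intracellular calcium response was scored.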
TRHR agonist-1 – agonists of human TRH receptor; P34981; TRHR cells, calcium flux fluo-8, FDSS agonist mode; activation, % at 2 µM; 360,000 tested, 0.18% active; AID 493084; in the data active means activation above about 30%; further: 0% is about no effect
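Steps: seed TRHR cells overnight; add fluo-8 no-wash Ca dye, RT 30 min–1.5 h; record 10 s baseline; pin-transfer compounds; monitor fluorescence 1 cycle/s for the agonist window. Calcium increases flag candidate agonists.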
D1 ag – human D1 receptor agonism. HEK293 T-REx D1 cells, calcium flux, agonist mode. activation, % at 2 µM. 360,000 tested, 1% active; in the data active means activation above about 30%; further: 0% is about no effect
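Inducible HEK293 T-REx D1 cells, force-coupled to calcium signalling, were plated at 4000 cells/well with tetracycline and held overnight at 30 C. After no-wash calcium dye loading, compound-evoked calcium rise over 180 s flagged agonists.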
TRHR enhancer-2 – human TRH receptor allosteric enhancement confirmation. shares compounds with TRHR enhancer-1. TRH receptor cell assay, enhancer confirmation qHTS. activity change, negative = inhibition, % at 46.1 µM. 970 tested, under 10 active. AID 493076;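 further: compound effect scored on response to added TRH at EC20 of 10 nM; 0% is about no effect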
TRHR agonist-2 – confirmation of human TRH receptor agonists. shares compounds with TRHR enhancer-1. TRHR-expressing cells, agonist activation read-out. Potency, µM (top dose mostly 46.1 µM), without a hit: top-dose activation, usual class: activators. 970 tested, 8% active. AID 493078; further: potency means the concentration at half of the fitted maximal effect; 0% is about no effect; nearly all actives have a fitted effect of over 75% in size
Starred values were filed as active, the others as inactive; u = inconclusive; x = no result shown. Unless noted, the call rests on the fitted dose curve; in most records, active means well fitted curve in the direction sought with a large enough effect; inconclusive means small, poorly fitted or top-dose-only effect, or another doubt; inactive means no such curve, though single readings can be large; an effect the other way counts as inactive or inconclusive.

SMILES	D1 potentiator	D1 antagonist	TRHR enhancer-1	TRHR agonist-1	D1 ag	TRHR enhancer-2	TRHR agonist-2
Cc1c(NS(C)(=O)=O)c(=O)n(-c2ccccc2)n1C	5.1	-6.7	17.3	-0.4	1.1	x	x
O=C(NC(=S)Nc1ccccc1Br)C1CCC1	-3.9	-19.2	62.5*	0.0	6.7	-7.5	3.0%
CCC(C)NC(=O)c1cc2c(=O)n(CC)c3ccccc3c2s1 (stereo unspecified)	-9.2	3.7	58.4*	-1.4	1.7	-5.4	2.1%
COc1ccc(-c2noc(-c3ccc(N4CCN(c5ccccc5OC)CC4)c([N+](=O)[O-])c3)n2)cc1	4.4	-15.9	-2.1	0.1	1.1	x	x
CCCn1c(SCC(=O)N2CCCCC2)nnc1-c1ccco1	-1.9	14.8	48.5*	0.4	2.2	4.1	-0.8%
Fc1ccc(/C=C\c2nccc3c2[nH]c2ccccc23)cc1	-3.5	-5.0	2.6	0.1	-0.2	x	x
COc1ccccc1NC(=O)COn1nnc2ccc(S(=O)(=O)N3CCOCC3)cc21	-1.6	3.9	59.3*	-0.1	5.9	-2.7	0.7%
COC1=C(Nc2ccc(O)cc2)C(=O)c2ccccc2C1=O	-2.5	-5.9	-1.6	-0.4	5.3	x	x
CCn1cc(C(=O)N2CCN(c3cccc(C)c3C)CC2)c(=O)c2ccc(C)nc21	-0.9	21.5	5.9	-0.9	-0.6	x	x
COc1cc(CN2CCc3ccc(NC(=O)CCc4ccccc4OC)cc3C2)ccc1O	-8.4	-10.4	0.8	-0.2	9.6	x	x
COc1ccc(/C=C2\CC/C(=C\c3ccc(OC)cc3OC)C2=O)c(OC)c1	-1.0	10.2	-5.2	34.1*	54.4*	-0.1	23.1µM*
Cn1c(=O)c(N)c2c3c(c(Br)ccc31)C(=O)c1ccccc1-2	-5.2	-8.9	-4.7	59.6*	72.7*	-5.1	18.4µM*
COc1ccc(CCNc2ncnc3c2nnn3C)cc1	-3.4	x	-0.2	0.2	21.8	x	x
COc1ccc(C(=O)NC2CC2)cc1OC1CCN(Cc2ccc(F)cc2F)CC1	-17.4	-18.8	4.6	-0.4	1.0	x	x
CCC1CCCCN1CCCNC(=O)c1cn(CC)c2ccc(S(=O)(=O)N3CCc4ccccc4C3)cc2c1=O (stereo unspecified)	-0.7	-7.6	51.1*	-0.3	0.1	0.6	5.1%
CC(=O)c1cc(NC(=O)c2ccc(C)cc2)c(=O)oc1/C=C/N(C)C	0.0	15.0	-0.7	29.1	34.2*	3.6	20.6µM*
COc1ccc(NC(=O)COC(=O)c2ccc(N3CCCC3=O)cc2)cc1OC	-8.1	11.6	43.4*	0.3	3.5	4.0	-0.6%
N#C/C(=C/c1ccc(N2CCOCC2)o1)C(=O)NC1CCCCC1	-4.6	-4.7	2.1	46.9*	113.3*	u	20.6µM*
COc1ccc(-c2cc(C(F)(F)F)n3nc(C(=O)Nc4sc5c(c4C#N)CCC(C)C5)cc3n2)cc1OC (stereo unspecified)	-3.1	-10.1	-10.7	1.2	-0.9	x	x
O=C(Cn1cncn1)NCc1ccccc1Br	-3.5	-8.3	-1.3	1.0	1.8	x	x
COc1ccc(-c2cn3nc(N4CCCC(C(=O)NCc5ccc(Cl)cc5)C4)sc3n2)cc1 (stereo unspecified)	-2.2	-0.7	0.2	-0.2	1.8	x	x
Cc1cc(Br)ccc1NC(=O)C1CCN(S(=O)(=O)c2cnc[nH]2)CC1	-7.5	15.0	13.9	0.1	1.9	x	x
COc1ccccc1-n1nnnc1SCC(=O)Nc1ccccc1	-2.2	1.8	56.4*	0.4	5.9	-4.1	2.4%
Cc1nc(S(=O)(=O)N2CCN(C3c4ccccc4-c4ccccc43)CC2)cn1C	6.0	22.5	43.1*	0.6	4.7	7.7	4.8%
Cc1cccc(N2CCN(C(=O)NC3CCCCC3)CC2C)c1 (stereo unspecified)	1.9	-20.5	42.1*	0.4	3.0	-9.4	1.9%
O=C(Cn1nnc2ccccc21)C1CC1	-4.9	7.4	47.3*	-0.2	3.6	-3.2	-0.7%
N#C/C(=C(/O)c1ccccc1F)c1nc2cc(C(F)(F)F)ccc2s1	-3.2	-15.1	41.1*	0.9	2.4	-0.9	-0.7%
